Screens as filed in PubChem BioAssay.
RAM network inh: inhibitors of the yeast RAM network, primary screen, dse1pr::URA3 reporter, 5-FOA selection | S. cerevisiae dse1pr::URA3 reporter, 5-FOA growth OD615, 2 d; analog-sensitive cbk1-as2 kinase mutant strain | inhibition, % at 50 µM | actives 1.8% (n = 190,000) | AID 868, 2007;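 active = inhibition above a set limit, 3 SD over mean compound inhibition, cut at about 8.4% in these data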;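 note: inhibition rescues growth on 5-FOA so higher OD means more RAM inhibition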
WT yeast gro inh: growth inhibition of WT strain, primary screen, mitochondrial fusion inhibitor project, WT and mutant strains, chemical genetic; mitochondrial fusion phenotypic screen; inhibition, % at 10 µM; actives 2.1% (n = 190,000); AID 1362, 2008; in the data active = inhibition above about 58%; tested in S. cerevisiae
CHOP inhibitor: inhibitors of CHOP promoter induction, primary screen, cell-based, unfolded protein response, luciferase reporter; CHO-K1 CHOP-promoter luciferase, tunicamycin-induced, 15-18 h; inhibition, % at 10 µM; actives 3.8% (n = 220,000);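 active = compounds that reduced the stress-induced luciferase reporter signal by more than about 70% of percent inhibition, limit read from the data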
L major viab: Leishmania major promastigote growth inhibition, primary screen; Leishmania major promastigotes, resazurin fluorescence viability; actives 9% (n = 200,000); inhibition, % at 10 µM; in the data active = inhibition above about 50%;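 note: promastigotes grown with compound for 44 hours at 28 °C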
Large screens that a line does not name were inactive. Rows were chosen to be rich in hits. Some 13% of all compounds tested hit in one or more screens of this group.

CC(C)(C)NC(=O)C(c1ccco1)N(C(=O)Cn1nnc(-c2ccc(F)cc2)n1)c1cccc(F)c1 (stereo unspecified)	RAM network inh 9.2
O=C(NNC(=S)Nc1ccc(F)cc1)C1[C@H]2CCCC[C@@H]12 (stereo partly specified)	none (no result: RAM network inh, WT yeast gro inh, L major viab)
Cc1[nH]n(-c2ccccc2)c(=O)c1C(C[N+](=O)[O-])c1ccc(Br)cc1 (stereo unspecified)	L major viab 100.3
N#CCCN(C(=O)Nc1ccc(Cl)c(Cl)c1)c1ccccc1	none
COc1ccc(/C=N/NC(=O)CN(C2=NS(=O)(=O)c3ccccc32)c2ccccc2)cc1	L major viab 56
COC(=O)c1ccc(Cn2c(C)cc(C)[n+]2C)o1	CHOP inhibitor 72.7 (no result: WT yeast gro inh)
Cc1cc(Cl)c(S(=O)(=O)Nc2cccc(O)c2)cc1OCC(N)=O	L major viab 53.2
COc1ccc(CNCC(O)(c2ccc(Cl)cc2)c2ccc(Cl)cc2)cc1	L major viab 101
Cc1ccc(NC(=S)N/N=C2\CC(C)(C)Oc3ccc(O)cc32)cc1	none
COc1ccc(NC(=O)c2ccc(-c3ccccc3C(F)(F)F)o2)cc1	WT yeast gro inh 66.9
Cc1ccc(CNC(=O)CSc2nc3c(sc4ccccc43)c(=O)n2CCCN2CCCC2)cc1	L major viab 100
COc1ccc(/C=N/Nc2ncccc2[N+](=O)[O-])c(OC)c1	none
CC(=O)Nc1ccccc1-c1nc2ccc(C(=O)N3CCN(c4cc(C)ccc4C)CC3)cc2[nH]c1=O	L major viab 56
CC1(C)CC(=O)C2=C(C1)NC1=C(C(=O)c3ccccc31)C2c1cc([N+](=O)[O-])ccc1O (stereo unspecified)	none (no result: RAM network inh, WT yeast gro inh, L major viab)
O=C1/C(=C/c2cccc3ccccc23)CCCc2ccccc21	WT yeast gro inh 63
CCOC(=O)c1c(C)nc2c(c1-c1ccc(Cl)cc1)C(=O)CC(C)(C)C2	none
O=C(CSc1ccc([N+](=O)[O-])cc1)Nc1cccc(S(=O)(=O)Nc2ccccc2F)c1	RAM network inh 9.2
CCOC(=O)c1c(C)[nH]c(C(=O)NCc2ccco2)c1C	none
Nc1nc(NCCCN2CCOCC2)nc(Nc2ccc(Cl)cc2)c1[N+](=O)[O-]	none (no result: RAM network inh, WT yeast gro inh, L major viab)
O=C(C1CCN(S(=O)(=O)c2ccc3c(c2)OCCO3)CC1)N1CCc2ccccc21	none
Cc1cc(C)c2nc(-c3ccccn3)cc(C(=O)n3cccn3)c2c1	none
CCOC(=O)c1c(NC(=O)COc2ncnc3ccccc23)sc(C)c1CC	none
Oc1c(C(Nc2ccccn2)c2ccccn2)ccc2cccnc12 (stereo unspecified)	L major viab 99.9
Cc1cccc(CS(=O)(=O)Cc2ccc(C(=O)NCc3ccco3)o2)c1	L major viab 80
C/C=C/C(=O)Nc1cccc(C2=NOC3(C2)C[C@@H](C(N)=O)N(C(=O)C(c2ccccc2)c2ccccc2)C3)c1 (stereo partly specified)	none (no result: RAM network inh, WT yeast gro inh, L major viab)
CC(=O)Nc1ccc(S(=O)(=O)N2CCN(C)CC2)cc1	WT yeast gro inh 64.2
CCCCNC(=O)COC(=O)c1ccc(N(C)C)cc1	none
O=C(COC(=O)Cc1c(Cl)cccc1Cl)Nc1ccccc1-c1ccccc1	RAM network inh 10.4, WT yeast gro inh 80.6
Cn1c(CN2CCN(CCO)CC2)c(C#N)c2ccccc21	none (no result: RAM network inh, WT yeast gro inh, L major viab)
COc1ccc([N+](=O)[O-])cc1NC(=O)c1ccccc1SC	none
C#CC1(NC(=O)NC(C)C)CCCCC1	none
Cc1ccc(NC(=O)C(=O)Nc2ccc(C)cn2)nc1	none
Cc1noc(C)c1S(=O)(=O)N1CCCC(C(=O)c2cccc(OC(C)C)c2)C1 (stereo unspecified)	L major viab 56
CCN(CC)S(=O)(=O)c1cccc(NC(=O)/C=C/c2cccc([N+](=O)[O-])c2)c1	L major viab 99.3
COc1ccc(-c2nnc(Sc3nc4ccccc4o3)c3ccccc23)cc1	L major viab 88
O=C(c1cccc(F)c1)N1CCN(c2cc(N3CCCCC3)c(F)cc2[N+](=O)[O-])CC1	WT yeast gro inh 61, CHOP inhibitor 73
CCN(CC)c1nc(-c2ccccc2)ncc1S(=O)(=O)c1ccc(C)cc1	WT yeast gro inh 62
CN1CCS/C1=C/C=C1/SC(=S)N(Cc2ccccc2)C1=O	RAM network inh 9.6
